Source: PubChem BioAssay AID1159580 (chemical genetic matrix, 2015)
The whole screen tested about 5,500 compounds, of which about 2,000 (36%) were called active. About 18% were inconclusive and are not listed. No stated cut-off is given here; in the data, active means normalized growth mostly below about 0.91 (no sharp cut-off); inconclusive means no clear call, values can overlap the other calls; inactive means mostly above about 0.92. This is one part of the list.

Assay: chemical genetic growth profiling, strain panel (AID 1159580);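 further: tested at 20 µM; growth read once vehicle control cultures reached saturation at 30 °C; 1 = growth at the plate median or of vehicle wells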
Settings: growth OD

Measured: normalized growth

Cc1cn([C@H]2C[C@H](N=[N+]=[N-])[C@@H](CO)O2)c(=O)[nH]c1=O
inactive: S. cerevisiae deletion strains, locus YJR066W, strain TOR1, stronger effect = lower value 0.932 | S. cerevisiae deletion strains, locus YKL009W, strain mrt4, stronger effect = lower value 0.995 | S. cerevisiae deletion strains, locus YKL068W, stronger effect = lower value 1.01 | S. cerevisiae deletion strains, locus YKL085W, strain MDH1 (second series), stronger effect = lower value 1.01 | S. cerevisiae deletion strains, locus YKL085W, strain MDH1, stronger effect = lower value 1.01 | S. cerevisiae deletion strains, locus YKL160W, strain elf1, stronger effect = lower value 0.975 | S. cerevisiae deletion strains, locus YKL190W, strain CNB1, stronger effect = lower value 1.01 | S. cerevisiae deletion strains, locus YKR001C, strain vps1, stronger effect = lower value 1.02 | S. cerevisiae deletion strains, locus YKR026C, strain gcn3, stronger effect = lower value 0.988 | S. cerevisiae deletion strains, locus YKR091W, strain srl3, stronger effect = lower value 0.999 | S. cerevisiae deletion strains, locus YLL001W, strain dnm1, stronger effect = lower value 0.978 | S. cerevisiae deletion strains, locus YLL026W, stronger effect = lower value 0.996 | S. cerevisiae deletion strains, locus YLL041C, strain sdh2, stronger effect = lower value 0.993 | S. cerevisiae deletion strains, locus YLR027C, strain aat2, stronger effect = lower value 0.99 | S. cerevisiae deletion strains, locus YLR039C, strain RIC1, stronger effect = lower value 0.989 | S. cerevisiae deletion strains, locus YLR058C, strain SHM2, stronger effect = lower value 1.01 | S. cerevisiae deletion strains, locus YLR102C, strain apc9, stronger effect = lower value 1.01 | S. cerevisiae deletion strains, locus YLR113W, strain HOG1, stronger effect = lower value 0.936 | S. cerevisiae deletion strains, locus YLR221C, strain rsa3, stronger effect = lower value 1.02 | S. cerevisiae deletion strains, locus YLR258W, strain gsy2, stronger effect = lower value 0.97 | S. cerevisiae deletion strains, locus YLR262C, strain YPT6 (second series), stronger effect = lower value 0.998 | S. cerevisiae deletion strains, locus YLR262C, strain YPT6, stronger effect = lower value 1.01 | S. cerevisiae deletion strains, locus YLR268W, strain sec22, stronger effect = lower value 1 | S. cerevisiae deletion strains, locus YLR320W, strain mms22, stronger effect = lower value 0.981 | S. cerevisiae deletion strains, locus YLR330W, strain CHS5, stronger effect = lower value 1 | S. cerevisiae deletion strains, locus YLR342W, strain FKS1 (second series), stronger effect = lower value 0.991 | S. cerevisiae deletion strains, locus YLR342W, strain FKS1, stronger effect = lower value 1.01 | S. cerevisiae deletion strains, locus YLR357W, strain rsc2, stronger effect = lower value 0.935 | S. cerevisiae deletion strains, locus YLR370C, strain arc18, stronger effect = lower value 0.98 | S. cerevisiae deletion strains, locus YLR371W, strain rom2, stronger effect = lower value 1.01 | S. cerevisiae deletion strains, locus YLR384C, strain iki3, stronger effect = lower value 1 | S. cerevisiae deletion strains, locus YLR418C, strain cdc73, stronger effect = lower value 1.04 | S. cerevisiae deletion strains, locus YML016C, strain PPZ1, stronger effect = lower value 1 | S. cerevisiae deletion strains, locus YML032C, strain rad52, stronger effect = lower value 1.01 | S. cerevisiae deletion strains, locus YML120C, strain ndi1, stronger effect = lower value 1.01 | S. cerevisiae deletion strains, locus YML124C, strain tub3, stronger effect = lower value 1.01 | S. cerevisiae deletion strains, locus YMR058W, strain fet3, stronger effect = lower value 1.02 | S. cerevisiae deletion strains, locus YMR078C, strain ctf18, stronger effect = lower value 1 | S. cerevisiae deletion strains, locus YMR125W, strain sto1, stronger effect = lower value 0.999 | S. cerevisiae deletion strains, locus YMR129W, stronger effect = lower value 0.99 | S. cerevisiae deletion strains, locus YMR205C, strain PFK2, stronger effect = lower value 0.975 | S. cerevisiae deletion strains, locus YMR223W, strain ubp8, stronger effect = lower value 1 | S. cerevisiae deletion strains, locus YMR231W, strain pep5, stronger effect = lower value 1 | S. cerevisiae deletion strains, locus YMR263W, strain SAP30, stronger effect = lower value 1.01 | S. cerevisiae deletion strains, locus YMR307W, strain GAS1, stronger effect = lower value 1.02 | S. cerevisiae deletion strains, locus YNL067W, strain RPL9B, stronger effect = lower value 1.02 | S. cerevisiae deletion strains, locus YNL071W, strain lat1, stronger effect = lower value 1.01 | S. cerevisiae deletion strains, locus YNL153C, strain GIM3, stronger effect = lower value 1 | S. cerevisiae deletion strains, locus YNL183C, strain NPR1, stronger effect = lower value 0.911 | S. cerevisiae deletion strains, locus YNL209W, strain ssb2, stronger effect = lower value 0.994 | S. cerevisiae deletion strains, locus YNL233W, strain BNI4, stronger effect = lower value 0.991 | S. cerevisiae deletion strains, locus YNL248C, strain rpa49, stronger effect = lower value 0.981 | S. cerevisiae deletion strains, locus YNL250W, strain rad50, stronger effect = lower value 1.02 | S. cerevisiae deletion strains, locus YNL271C, strain bni1, stronger effect = lower value 1.02 | S. cerevisiae deletion strains, locus YNL298W, strain CLA4, stronger effect = lower value 1.02 | S. cerevisiae deletion strains, locus YNL307C, strain MCK1, stronger effect = lower value 1.01 | S. cerevisiae deletion strains, locus YNL322C, strain KRE1 (second series), stronger effect = lower value 0.972 | S. cerevisiae deletion strains, locus YNL322C, strain KRE1, stronger effect = lower value 1 | S. cerevisiae deletion strains, locus YNR049C, strain mso1, stronger effect = lower value 0.996 | S. cerevisiae deletion strains, locus YNR052C, strain pop2, stronger effect = lower value 1.01 | S. cerevisiae deletion strains, locus YOL006C, strain TOP1, stronger effect = lower value 1 | S. cerevisiae deletion strains, locus YOL012C, strain htz1 1.05 | S. cerevisiae deletion strains, locus YOL147C, strain pex11, stronger effect = lower value 1.01 | S. cerevisiae deletion strains, locus YOR001W, strain rrp6, stronger effect = lower value 1.02 | S. cerevisiae deletion strains, locus YOR061W, strain CKA2, stronger effect = lower value 1.01 | S. cerevisiae deletion strains, locus YOR069W, strain VPS5, stronger effect = lower value 1.01 | S. cerevisiae deletion strains, locus YOR070C, strain gyp1, stronger effect = lower value 0.998 | S. cerevisiae deletion strains, locus YOR080W, strain dia2, stronger effect = lower value 0.999 | S. cerevisiae deletion strains, locus YOR083W, strain WHI5, stronger effect = lower value 0.946 | S. cerevisiae deletion strains, locus YOR106W, strain vam3, stronger effect = lower value 0.999 | S. cerevisiae deletion strains, locus YOR136W, strain idh2, stronger effect = lower value 1.02 | S. cerevisiae deletion strains, locus YOR144C, strain elg1, stronger effect = lower value 1.01 | S. cerevisiae deletion strains, locus YOR184W, strain ser1, stronger effect = lower value 1.01 | S. cerevisiae deletion strains, locus YOR231W, strain MKK1, stronger effect = lower value 0.982 | S. cerevisiae deletion strains, locus YOR265W, strain rbl2, stronger effect = lower value 1.01 | S. cerevisiae deletion strains, locus YOR270C, strain vph1, stronger effect = lower value 1.06 | S. cerevisiae deletion strains, locus YOR290C, strain snf2, stronger effect = lower value 0.993 | S. cerevisiae deletion strains, locus YOR316C, strain cot1, stronger effect = lower value 1.01 | S. cerevisiae deletion strains, locus YPL051W, strain arl3, stronger effect = lower value 0.985 | S. cerevisiae deletion strains, locus YPL055C, strain LGE1, stronger effect = lower value 1.03 | S. cerevisiae deletion strains, locus YPL078C, strain atp4, stronger effect = lower value 0.99 | S. cerevisiae deletion strains, locus YPL106C, strain sse1, stronger effect = lower value 0.94 | S. cerevisiae deletion strains, locus YPL240C, strain hsp82, stronger effect = lower value 0.994 | S. cerevisiae deletion strains, locus YPL241C, strain CIN2, stronger effect = lower value 1 | S. cerevisiae deletion strains, locus YPL256C, strain CLN2, stronger effect = lower value 0.942 | S. cerevisiae deletion strains, locus YPR119W, strain clb2, stronger effect = lower value 1.01 | S. cerevisiae deletion strains, locus YPR141C, strain kar3, stronger effect = lower value 1.01 | S. cerevisiae deletion strains, locus YPR163C, strain tif3, stronger effect = lower value 1.01 | S. cerevisiae deletion strains, locus YPR167C, strain met16, stronger effect = lower value 1.01 | S. cerevisiae deletion strains, strain wtn01, stronger effect = lower value 1.01 | S. cerevisiae strains, strain wild type, stronger effect = lower value 1
